In the library only some 15% were active in any assay of this set; here they are far more common.
SARS PLP yeast – qHTS of Yeast-based Assay for SARS-CoV PLP | S. cerevisiae expressing SARS-CoV PLpro, growth rescue | Potency, µM (doses to about 32.9 µM), hits mostly activators | 0.19% of 330,000 active | AID 485353, 2010; calls by dose curve; also: nearly all actives have a fitted effect of over 55% in size
HCMV antiviral – qHTS Assay for inhibitors of the human cytomegalovirus (HCMV); HFF cells, HCMV-luciferase reporter, 72 h; stronger effect = lower value; activity change, negative = inhibition, % at 57.5 µM; 4.5% of 410,000 active; in the data active = activity change below about -60%; inconclusive = no clear call, values can overlap the other calls; inactive = above about -39%
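Human foreskin fibroblasts infected with luciferase-reporter HCMV at MOI 1 PFU/cell, compounds at two doses. Luciferase measured 72 h post infection; normalized to buffer-only basal and Salinomycin (10uM) controls.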
Sm TGR block – qHTS Assay for the Inhibitors of Schistosoma Mansoni Peroxiredoxins; purified TGR, DTNB reduction, TNB absorbance 405 nm; Potency, µM (titrated, usually from 114 µM), actives largely listed as inhibitors; 3% of 360,000 active; also: nearly all actives have a fitted effect of over 60% in size
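TGR 20 nM + NADPH 100 uM (dispensed conc.), cpd preinc 15 min RT; start with NADPH (500 uM addition) then DTNB (15 mM addition). Kinetic TNB absorbance, 405 nm filter. Four-parameter Hill fit across titration.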
Pf growth 48h – Primary qHTS for delayed death inhibitors of the malarial parasite plastid, 48 hour incubation | P. falciparum luciferase growth in erythrocytes, 48 h | Potency, µM (titrated, usually from 28.7 µM), actives largely listed as inhibitors | 5.9% of 310,000 active
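Erythrocytes infected with P. falciparum carrying an integrated firefly luciferase reporter (2% hematocrit, 0.1% parasitemia final) were exposed to compounds in RPMI 1640 with 0.5% Albumax at 37 C, 5% CO2. Growth inhibition was scored as reduced luminescence.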
Pf growth 96h – Primary qHTS for delayed death inhibitors of the malarial parasite plastid, 96 hour incubation | P. falciparum luciferase reporter growth, 96 h | Potency, µM (titrated, usually from 28.7 µM), actives largely listed as inhibitors | 6.9% of 320,000 active | AID 504834, 2011
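Delayed-death screen, second-generation endpoint: infected erythrocytes, 2% hematocrit, 0.05% parasitemia final; 96 hours at 37 C, 5% CO2; luciferase detection reagent; luminescence decrease equals reduced growth.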
HCV inh – qHTS Assay for Inhibitors of Hepatitis C Virus (HCV); Potency, µM (top dose mostly 41.8 µM), most hits filed as inhibitors; 3.4% of 340,000 active; AID 651820, 2012; Huh7.5.1 HCVcc-Cre infection, luciferase reporter, 44 h
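Compounds are dispensed onto cells plated 4 h earlier at 1,000 per well, with HCVcc-Cre virus (about 0.5 moi) added next. Following 44 h of culture, luminescent signal is measured for 15 sec after 15 min with substrate at room temperature.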
Of the large screens only hits and unclear results are named; the others gave an inactive call; ! = a repeat was not active. Unless noted, calls follow the shape of the dose curve; as a rule, active = well fitted curve in the direction sought with a large enough effect; inconclusive = small, poorly fitted or top-dose-only effect, or another doubt; inactive = no such curve, though single readings can be large; an effect the other way counts as inactive or inconclusive.

Cc1csc(NC(=O)CSc2sc3c(O)cc(=O)[nH]c3c2C#N)n1	Sm TGR block inconclusive, Pf growth 96h 2.08µM
COCCn1nnnc1CN(Cc1cccnc1)Cc1cc2cc(OC)ccc2[nH]c1=O	HCMV antiviral inconclusive (no result: Pf growth 96h)
Cc1cc(Nc2ccccc2O)nc(C)n1	none (no result: SARS PLP yeast, Pf growth 48h, Pf growth 96h, HCV inh)
C#CCOCCOCCOCCNc1nc(N2CCN(C(=O)[C@H](Cc3cc4ccccc4[nH]3)n3cc([C@@H](N)C(C)CC)nn3)CC2)nc(N2CCN(C(=O)[C@H](Cc3cc4ccccc4[nH]3)n3cc([C@@H](N)Cc4ccc(O)cc4)nn3)CC2)n1 (stereo not given in full)	Pf growth 48h inconclusive, Pf growth 96h inconclusive (no result: HCMV antiviral, HCV inh)
CC(C)NS(=O)(=O)c1ccc(OCC(=O)N2CCN(Cc3ccc4c(c3)OCO4)CC2)c(Cl)c1	HCMV antiviral -68.3, Pf growth 48h inconclusive, HCV inh 11.2µM (no result: Pf growth 96h)
CCOC(=O)CSc1nc2cc3c(cc2cc1C)OCO3	Pf growth 96h inconclusive
CCn1c(CCNC(=O)c2cccs2)nnc1SCC(=O)Nc1nc(-c2ccccc2)cs1	Pf growth 48h 12µM, Pf growth 96h inconclusive
Cc1ccc(-n2ncc3c(NCCc4ccc(S(N)(=O)=O)cc4)ncnc32)cc1	none (no result: SARS PLP yeast, Pf growth 48h, Pf growth 96h, HCV inh)
CCOc1ccc(-c2cc(C(=O)Nc3ccc(NC(C)=O)cc3)no2)cc1	none (no result: SARS PLP yeast, Pf growth 48h, Pf growth 96h, HCV inh)
Cc1ccc2c(Cl)cc(Cl)c(O)c2n1	HCMV antiviral -75, HCV inh inconclusive (no result: SARS PLP yeast, Sm TGR block, Pf growth 48h, Pf growth 96h)
CC(C)CC(=O)Nc1nnc(S(=O)(=O)N(C)Cc2ccco2)s1	Sm TGR block 8.9µM (no result: HCMV antiviral)
COC(=O)c1ccccc1-c1ccc(/C=N/Nc2nc(N3CCCC3)nc(N3CCCC3)n2)o1	Pf growth 48h inconclusive, Pf growth 96h inconclusive, HCV inh 11.2µM
COc1ccc(Cl)cc1NC(=O)CCn1cnc2ccccc2c1=O	HCMV antiviral inconclusive, HCV inh 11µM
CCOC(=O)c1c(NC(=O)Nc2ccc(F)cc2)sc(C(=O)N(C)C)c1C	none (no result: SARS PLP yeast, Pf growth 48h, Pf growth 96h, HCV inh)
CNCCCC1Sc2ccccc2Oc2ccccc21 (stereo not given)	Pf growth 48h inconclusive, Pf growth 96h 9.3µM, HCV inh inconclusive
Cc1cc(=O)oc(C)c1C(=O)N1CCc2c([nH]c3ccccc23)C1C(C)C (stereo not given)	Pf growth 96h 12µM (no result: Pf growth 48h)
CCCNC(=O)NC(=O)CSc1nc2ccccc2c(=O)n1Cc1ccncc1	Pf growth 48h inconclusive, Pf growth 96h 13µM
CCc1nc2c(OCc3ccccc3)cccn2c1N(Cc1ccccc1)C(C)=O	none (no result: SARS PLP yeast, Sm TGR block, Pf growth 48h, Pf growth 96h, HCV inh)
CCOc1ccc(-n2c(C)c3c(C)nnc(C)c3c2C)cc1	HCMV antiviral -62.2 (no result: SARS PLP yeast, Sm TGR block, Pf growth 48h, Pf growth 96h, HCV inh)
Cc1ccc2cc(C3CC(c4ccco4)=NN3C(=O)CCCC(=O)O)c(Cl)nc2c1 (stereo not given)	HCMV antiviral inconclusive, Sm TGR block inconclusive
CCOC(=O)COc1ccc2c(C)c(CCN(CC)CC)c(=O)oc2c1Cl	Pf growth 96h inconclusive (no result: SARS PLP yeast, HCMV antiviral, Sm TGR block, HCV inh)
CC1CCN(S(=O)(=O)c2ccc3c(c2)c(=O)c(C(=O)N2CCN(c4cccc(Cl)c4)CC2)cn3C)CC1	none (no result: SARS PLP yeast, Pf growth 48h, Pf growth 96h, HCV inh)
O=C1NC(=O)N(Cc2ccccc2Cl)C(=O)/C1=C/c1cccs1	HCMV antiviral -97, Pf growth 96h inconclusive
CN(Cc1ccco1)S(=O)(=O)c1nnc(NC(=O)c2cccc(Cl)c2)s1	Sm TGR block 7.9µM!
COc1cccc(-c2cc(NC(C)=O)c3ncc(-c4ccc(OC)c(OC)c4)n3c2)c1	none (no result: SARS PLP yeast, Sm TGR block, Pf growth 48h, Pf growth 96h, HCV inh)
COC(=O)c1ccc(NC(=O)CSc2ncc3c(n2)-c2cc(Cl)ccc2N(Cc2ccccc2)S3(=O)=O)cc1	none (no result: SARS PLP yeast, Pf growth 48h, Pf growth 96h, HCV inh)
Cc1ccccc1C(=O)Nc1cc2c(cc1N1CCCCC1)n(C)c(=O)n2C	none (no result: SARS PLP yeast, Pf growth 48h, Pf growth 96h, HCV inh)
CN(c1ccccc1)S(=O)(=O)c1cccc(C(=O)Nc2ccc3c(c2)CCC3)c1	HCMV antiviral inconclusive, Pf growth 48h inconclusive, Pf growth 96h inconclusive, HCV inh inconclusive
Cc1ccc(S(=O)(=O)N2CCN(C(=O)CN3CCCSc4ccccc43)CC2)cc1	Pf growth 48h inconclusive, Pf growth 96h inconclusive
Cc1cccc(NC(=O)CN(c2ccc(C(C)C)cc2)S(=O)(=O)c2c(C)nn(C)c2C)n1	Pf growth 96h 2.94µM, HCV inh inconclusive (no result: Pf growth 48h)
COc1ccc(NC(=O)CN(c2ccc(C)cc2)S(=O)(=O)c2c(C)nn(C)c2C)cc1	Pf growth 48h inconclusive
FC(F)(F)c1ccccc1NC(=S)N/N=C1\CC2CC=CC12 (stereo not given)	Pf growth 48h inconclusive, Pf growth 96h inconclusive, HCV inh inconclusive
Cc1ccc2nc(SCC(=O)NC3CCCc4ccccc43)[nH]c2c1 (stereo not given)	HCMV antiviral inconclusive, HCV inh 11.2µM
Fc1cccc(Oc2ccc3c(-c4ccccc4F)noc3n2)c1	none (no result: SARS PLP yeast, Sm TGR block, Pf growth 48h, Pf growth 96h, HCV inh)
COc1cccc(NC(=O)CSc2nc3ccccc3c(=O)n2C)c1	HCMV antiviral inconclusive, Pf growth 48h 11.7µM, Pf growth 96h inconclusive, HCV inh 22.4µM
Cc1onc(-c2ccccc2Cl)c1C(=O)Oc1cccc2cccnc12	Pf growth 48h inconclusive
Cc1ccc(NC(=O)CO/N=C/c2ccccc2C)c(C)c1	Pf growth 48h inconclusive, Pf growth 96h 2.3µM
COCCCNC(=O)c1ccc(N2CCCC2)c(NS(=O)(=O)c2ccc(C)cc2)c1	Pf growth 48h inconclusive
O=C(C1CCN(c2nc(-c3ccccc3)nc3c2CCC3)CC1)N1CCC(O)CC1	Pf growth 48h 3.7µM, Pf growth 96h inconclusive (no result: SARS PLP yeast)
Oc1c(I)cc(I)c2cccnc12	HCMV antiviral -100, Sm TGR block inconclusive, Pf growth 48h inconclusive, Pf growth 96h 11µM!
COc1ccc(/C=C(\C#N)C(=O)OCC(=O)Nc2c(C)cccc2C)cc1	HCMV antiviral -61.4
O=C(CCN1C(=O)/C(=C/c2ccccc2)SC1=S)N1CCCCCC1	HCMV antiviral -97, HCV inh inconclusive
Cc1ccc(N2CC(NC(=O)CCc3ccccc3)CC2=O)cc1C (stereo not given)	none (no result: SARS PLP yeast, Pf growth 48h, Pf growth 96h, HCV inh)
Cc1ccc2nc(NC(=O)C3CCN(S(=O)(=O)c4cccc5nsnc45)CC3)sc2c1	HCMV antiviral -85, Pf growth 48h inconclusive, HCV inh inconclusive
COc1ccc(C2CC(c3cccs3)=NN2C(=O)CSc2nc(=O)n3ccc(C)cc3n2)cc1 (stereo not given)	Pf growth 48h 12µM, Pf growth 96h inconclusive, HCV inh inconclusive (no result: HCMV antiviral)
Cc1ccc2c(C)c3ccc4ccccc4c3c[n+]2c1	HCMV antiviral -95.5, HCV inh 12.6µM (no result: SARS PLP yeast, Sm TGR block, Pf growth 48h, Pf growth 96h)

Screens from PubChem BioAssay.
